{"source": "PubChem BioAssay (NCATS)", "assay": "Drug repurposing screens with cells derived from glioblastoma tumor samples (AID 1345199); also: nearly all actives have a fitted effect of over 40% in size", "settings": "GBM patient neurospheres viability, ATP luminescence, 48 h", "description": "CD133+ cells were isolated from GBM patient biopsies and cultured as neurospheres. Neurospheres from four patients were used to screen the NCATS pharmaceutical collection (NPC) library of approved drugs and bioactive compounds. […] The neurospheres were incubated with drugs for 48 hours in 1536-well format, then assayed with an ATP content cell viability assay. […] These hits were cherry picked to confirm activity in the four original GBM lines screened plus three other slower growing GMB lines (unable to yield enough cells for a full primary screen). Variable activities of the confirmed primary hits in the different GBM patient lines were observed. The patient line 206 responded to the greatest number of compounds and line 923 responded to the least amount of active compounds.", "key": {"[1]": {"settings": "at 45.9 µM (top of the series), tumour line B"}, "[2]": {"settings": "at 45.9 µM (top of the series), tumour line D"}, "[3]": {"settings": "at 46 µM (top of the series), tumour line A"}, "[4]": {"settings": "at 46.1 µM (top of the series), tumour line C"}}, "note": "Values joined by “and” are separate entries in the source; they are usually repeats but may differ in a detail not shown here. Equal entries are not always repeated. Inconclusive results are not listed. Where a structure was tested more than once in an assay, its records may differ in their call. A number with no mark means an inactive call. Active and inactive are the calls of the source. Calls follow the shape of the dose curve; as a rule, active = well fitted inhibition curve with a large enough effect; inconclusive = small, poorly fitted or top-dose-only effect; inactive = flat fitted curve, though single readings scatter. % is scaled to controls: 0 for no effect and ±100 for the full control effect; potency is read from the fitted curve at half-maximal effect.", "data": [{"smiles": "CCn1cc(C(=O)O)c(=O)c2cnc(N3CCNCC3)nc21", "values": [{"measurement": "activity, negative = cell killing", "setting": "at 20 µM (top of the series), tumour line C", "value": -6, "unit": "%"}, {"measurement": "activity, negative = cell killing", "setting": "at 21.2 µM (top of the series), tumour line B", "value": -11.9, "unit": "%"}, {"measurement": "activity, negative = cell killing", "setting": "at 21.2 µM (top of the series), tumour line D", "value": -14.4, "unit": "%"}, {"measurement": "activity, negative = cell killing", "setting": "at 21.3 µM (top of the series), tumour line A", "value": -22, "unit": "%"}]}, {"smiles": "CC(=O)O[C@@]12CO[C@@H]1C[C@H](O)[C@@]1(C)C(=O)[C@H](O)C3=C(C)[C@@H](OC(=O)[C@H](O)[C@@H](NC(=O)OC(C)(C)C)c4ccccc4)C[C@@](O)([C@@H](OC(=O)c4ccccc4)[C@H]21)C3(C)C", "values": [{"measurement": "activity, negative = cell killing", "setting": "[1]", "value": "-12.5% and -11.2%"}, {"measurement": "activity, negative = cell killing", "setting": "[2]", "value": "-11.2% and -24.9%"}, {"measurement": "Potency", "setting": "tumour line A", "value": "10 µM (active)"}]}, {"smiles": "NCC(=O)CCC(=O)O", "values": [{"measurement": "activity, negative = cell killing", "setting": "[1]", "value": -16.2, "unit": "%"}, {"measurement": "activity, negative = cell killing", "setting": "[2]", "value": -11, "unit": "%"}, {"measurement": "activity, negative = cell killing", "setting": "[3]", "value": -11, "unit": "%"}, {"measurement": "activity, negative = cell killing", "setting": "[4]", "value": -6.71, "unit": "%"}]}, {"smiles": "CN1[C@@H]2CC(OC(=O)[C@H](CO)c3ccccc3)C[C@H]1[C@@H]1O[C@@H]12", "note": "(stereo not given in full)", "values": [{"measurement": "activity, negative = cell killing", "setting": "[1]", "value": "-8.37% and 0.366%"}, {"measurement": "activity, negative = cell killing", "setting": "[2]", "value": "-25.9% and -16.8%"}, {"measurement": "activity, negative = cell killing", "setting": "[4]", "value": "15.6% and -2.3%"}]}, {"smiles": "Cc1c(Cl)cccc1Nc1ccccc1C(=O)O", "values": [{"measurement": "activity, negative = cell killing", "setting": "[1]", "value": -21.5, "unit": "%"}, {"measurement": "activity, negative = cell killing", "setting": "[2]", "value": -17, "unit": "%"}, {"measurement": "activity, negative = cell killing", "setting": "[4]", "value": -5.72, "unit": "%"}]}, {"smiles": "[O-][n+]1cccc(CO)c1", "values": [{"measurement": "activity, negative = cell killing", "setting": "[1]", "value": -6.72, "unit": "%"}, {"measurement": "activity, negative = cell killing", "setting": "[2]", "value": -10.2, "unit": "%"}, {"measurement": "activity, negative = cell killing", "setting": "[3]", "value": -20.8, "unit": "%"}, {"measurement": "activity, negative = cell killing", "setting": "[4]", "value": -13.8, "unit": "%"}]}, {"smiles": "c1ccc(CN(CC2=NCCN2)c2ccccc2)cc1", "values": [{"measurement": "activity, negative = cell killing", "setting": "[1]", "value": -15.8, "unit": "%"}, {"measurement": "activity, negative = cell killing", "setting": "[2]", "value": -19.1, "unit": "%"}, {"measurement": "activity, negative = cell killing", "setting": "[4]", "value": -20.7, "unit": "%"}]}, {"smiles": "CC(C)(C(=O)O)c1ccc(C(O)CCCN2CCC(C(O)(c3ccccc3)c3ccccc3)CC2)cc1", "note": "(stereo not given)", "values": [{"measurement": "activity, negative = cell killing", "setting": "[1]", "value": 0.768, "unit": "%"}, {"measurement": "activity, negative = cell killing", "setting": "[2]", "value": 0.91, "unit": "%"}, {"measurement": "activity, negative = cell killing", "setting": "[3]", "value": -18.8, "unit": "%"}, {"measurement": "activity, negative = cell killing", "setting": "[4]", "value": 14, "unit": "%"}]}, {"smiles": "O=C(CCCN1CCN(c2ccccn2)CC1)c1ccc(F)cc1", "values": [{"measurement": "activity, negative = cell killing", "setting": "[1]", "value": -17, "unit": "%"}, {"measurement": "Potency", "setting": "tumour line A", "value": "8.91 µM (active)"}]}, {"smiles": "O=c1cc[nH]c(=O)[nH]1", "values": [{"measurement": "activity, negative = cell killing", "setting": "[1]", "value": -1.25, "unit": "%"}, {"measurement": "activity, negative = cell killing", "setting": "[2]", "value": -13.5, "unit": "%"}, {"measurement": "activity, negative = cell killing", "setting": "[3]", "value": -25.6, "unit": "%"}, {"measurement": "activity, negative = cell killing", "setting": "[4]", "value": -13, "unit": "%"}]}, {"smiles": "OCc1cc(C(O)CNCCCCCCOCCCCc2ccccc2)ccc1O", "note": "(stereo not given)", "values": [{"measurement": "activity, negative = cell killing", "setting": "[4]", "value": 2.29, "unit": "%"}, {"measurement": "Potency", "setting": "tumour line A", "value": "7.08 µM (active)"}, {"measurement": "Potency", "setting": "tumour line B", "value": "20 µM (active)"}, {"measurement": "Potency", "setting": "tumour line D", "value": "20 µM (active)"}]}, {"smiles": "O=Cc1ccccc1C=O", "values": [{"measurement": "activity, negative = cell killing", "setting": "[4]", "value": -17, "unit": "%"}, {"measurement": "Potency", "setting": "tumour line D", "value": "35.5 µM (active)"}]}]}
